In article PMC5540273 (PLoS ONE, 2017):

What was measured:
Conditions in all cases: concentration: 1 μM, replicates: in singlicate; n = 1
[1] = tested on: MAP3K15
[2] = tested on: MAP3K1
[3] = tested on: MAP3K2
[4] = tested on: MAP3K3
[5] = tested on: MAP3K4
[6] = tested on: MAP4K2
[7] = tested on: MAP4K3
[8] = tested on: MAP4K4
[9] = tested on: MAP4K5
[10] = tested on: MAPKAPK2
[11] = tested on: MAPKAPK5
[12] = tested on: MARK1
[13] = tested on: MARK2
[14] = tested on: MARK3
[15] = tested on: MARK4
[16] = tested on: MAST1
[17] = tested on: T1, MEK1
T1 construct: gene MAP2K1

[18] = tested on: T2, MEK2
T2 construct: gene MAP2K2

[19] = tested on: T3, MEK3
T3 construct: gene MAP2K3

[20] = tested on: T4, MEK4
T4 construct: gene MAP2K4
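Also: KINOMEscan kinase panel screen.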

SMILES | %Inh [1] [%] | %Inh [2] [%] | %Inh [3] [%] | %Inh [4] [%] | %Inh [5] [%] | %Inh [6] [%] | %Inh [7] [%] | %Inh [8] [%] | %Inh [9] [%] | %Inh [10] [%] | %Inh [11] [%] | %Inh [12] [%] | %Inh [13] [%] | %Inh [14] [%] | %Inh [15] [%] | %Inh [16] [%] | %Inh [17] [%] | %Inh [18] [%] | %Inh [19] [%] | %Inh [20] [%]
COc1cc(Nc2nccc(-c3c(-c4cccc(NC(=O)c5c(F)cccc5F)c4)nn4ccccc34)n2)cc(OC)c1OC [GSK323521] | 0 | 27 | 56 | 20 | 65 | 37 | 71 | 0 | 70 | 24 | 3 | 6 | 0 | 51 | 17 | 0 | 4 | 0 | 0 | 41
O=C(Nc1n[nH]c2cc(-c3ccoc3)ccc12)C1CC1 [SB-738481] | 10 | 0 | 3 | 50 | 17 | 2 | 0 | 10 | 0 | 0 | 10 | 11 | 15 | 0 | 0 | 37 | 2 | 18 | 23 | 3
O=C(NC1CCN(c2ccnc(Nc3ccc(F)cc3)n2)C1)c1cc2ccccc2s1 (centres unmarked) [GSK1379716] | 0 | 16 | 12 | 0 | 0 | 0 | 0 | 0 | 0 | 32 | 0 | 0 | 0 | 0 | 10 | 0 | 0 | 4 | 0 | 20
COc1cccc(-c2ccc3c(NC(=O)C4CC4)n[nH]c3n2)c1 [SB-710903] | 0 | 35 | 15 | 0 | 32 | 0 | 0 | 53 | 3 | 16 | 0 | 0 | 0 | 0 | 9 | 42 | 0 | 0 | 0 | 17
COc1cc(Nc2nccc(N3CCC(NC(=O)c4cc5ccccc5s4)C3)n2)cc(OC)c1OC (centres unmarked) [GSK1379760] | 0 | 7 | 0 | 11 | 16 | 13 | 8 | 25 | 28 | 0 | 1 | 7 | 12 | 0 | 22 | 1 | 7 | 0 | 3 | 0
Nc1ncc(-c2cccnc2)c2scc(-c3ccc4c(c3)CCN4C(=O)Cc3ccccc3)c12 [GSK683281] | 100 | 41 | 56 | 18 | 69 | 23 | 95.2 | 8 | 98.8 | 24 | 0 | 0 | 0 | 19 | 0 | 0 | 0 | 1 | 0 | 66
O=C(O)C(F)(F)F.O=C(O)C(F)(F)F.O=c1[nH]ccc2nc(N[C@@H]3CCCNC3)nc(Nc3ccc(S(=O)(=O)N4CCOCC4)cc3)c12 [GSK2177277] | 67 | 22 | 100 | 99.9 | 0 | 100 | 99 | 97.6 | 99.8 | 65 | 61 | 95.3 | 98.2 | 90.5 | 97.1 | 27 | 96.6 | 91.6 | 99.4 | 99.4
c1ccc(-c2n[nH]cc2Nc2ccnc3ccccc23)nc1 [GW694077] | 6 | 0 | 38 | 0 | 9 | 65 | 0 | 20 | 0 | 0 | 0 | 0 | 0 | 0 | 1 | 3 | 0 | 0 | 92.5 | 92.8
O=C(Nc1cccc(-c2nn3ncccc3c2-c2ccnc(Nc3ccccc3)n2)c1)c1c(F)cccc1F [GSK198271] | 0 | 3 | 35 | 0 | 35 | 0 | 33 | 33 | 84 | 24 | 0 | 0 | 0 | 0 | 0 | 0 | 70 | 77 | 3 | 39
COc1cc(Nc2nccc(N3CCC(NC(=O)Nc4cccc(C(C)=O)c4)C3)n2)cc(OC)c1OC (centres unmarked) [GSK1379753] | 0 | 1 | 22 | 0 | 0 | 8 | 0 | 3 | 0 | 0 | 0 | 0 | 0 | 0 | 6 | 0 | 0 | 0 | 0 | 55
